Only a selection was taken, and hits are over-represented in it overall.
L3MBTL1 inh: inhibitors of human L3MBTL1. Q9Y468. AlphaScreen L3MBTL1–H3K9me1 peptide binding. Potency, µM (top dose mostly 57.1 µM), inactives show at the highest dose activity, negative = inhibition, hits mostly inhibitors. AID 485360. 230,000 compounds, 0.66% hits; further: nearly all actives have a fitted effect of over 60% in size
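Displacement of a biotinylated histone H3(1-15) peptide monomethylated at Lys9 (75 nM) from L3MBTL1 (50 nM) was measured by AlphaScreen after a 30 min room-temperature compound incubation; cefsulodin titration served as intraplate control.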
TDP1 block: TDP1 (human) enzyme inhibition | Q9NUW8 | recombinant TDP1, AlphaScreen DNA substrate cleavage | Potency, µM (top dose mostly 130 µM), without a hit: top-dose activity change, negative = inhibition, actives largely listed as inhibitors | 350,000 compounds, 0.28% hits | AID 485290; further: nearly all actives have a fitted effect of over 40% in size
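Recombinant human Tdp1 (E. coli-expressed, 1 nM final) preincubated with compounds 15 min at room temperature, then 5'-biotin/3'-phosphotyrosine-FITC DNA substrate (15 nM final) added for 5 min. AlphaScreen beads (10 ug/ml final) added 10 min; cleavage lowers signal.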
APEX1 inh: APE1 (human) endonuclease inhibition; recombinant APE1, TAMRA/BHQ-2 abasic DNA cleavage fluorescence; Potency, µM (highest dose often 65.8 µM), without a hit: at the top dose activity change, negative = inhibition, hits mostly inhibitors; 350,000 compounds, 0.35% hits; AID 2517;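 further: plate controls were vehicle for no effect and reference inhibitor for full effect; nearly all actives have a fitted effect of over 55% in size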
Target sequence (P27695 whole entry, looked up): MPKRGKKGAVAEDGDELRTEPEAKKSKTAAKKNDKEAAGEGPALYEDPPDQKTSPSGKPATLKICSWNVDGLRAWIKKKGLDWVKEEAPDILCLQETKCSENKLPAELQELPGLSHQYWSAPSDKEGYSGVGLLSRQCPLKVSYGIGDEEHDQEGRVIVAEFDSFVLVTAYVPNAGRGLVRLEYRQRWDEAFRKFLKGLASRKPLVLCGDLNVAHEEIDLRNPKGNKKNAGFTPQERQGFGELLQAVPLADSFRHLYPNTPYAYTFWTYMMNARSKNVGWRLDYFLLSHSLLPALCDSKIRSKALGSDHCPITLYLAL
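Endonuclease cleavage of a quenched abasic-site DNA duplex (50 nM) by APE1 (0.75 nM) was tracked by TAMRA dequenching. Compounds were preincubated with enzyme 15 min at room temperature; data normalized to buffer-only and DMSO wells plus NSC13755 control.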
JMJD2E inh: JMJD2E (human) inhibition | B2RXH2 | JMJD2E catalytic domain, FDH-coupled NADH fluorescence (FDH is formaldehyde dehydrogenase) | Potency, µM (highest dose often 57.1 µM), without a hit: top-dose activity change, negative = inhibition, usual class: inhibitors | 230,000 compounds, 1.6% hits; active means well fitted inhibition curve with a large enough effect, not every such curve was filed as active; inconclusive means small, poorly fitted or top-dose-only effect, or another doubt; inactive means no such curve, though single readings can be large or run the other way;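 further: 0% = wells with enzyme and -100% = buffer wells without enzyme; nearly all actives have a fitted effect of over 50% in size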
Target sequence (B2RXH2 1-337 limits assumed): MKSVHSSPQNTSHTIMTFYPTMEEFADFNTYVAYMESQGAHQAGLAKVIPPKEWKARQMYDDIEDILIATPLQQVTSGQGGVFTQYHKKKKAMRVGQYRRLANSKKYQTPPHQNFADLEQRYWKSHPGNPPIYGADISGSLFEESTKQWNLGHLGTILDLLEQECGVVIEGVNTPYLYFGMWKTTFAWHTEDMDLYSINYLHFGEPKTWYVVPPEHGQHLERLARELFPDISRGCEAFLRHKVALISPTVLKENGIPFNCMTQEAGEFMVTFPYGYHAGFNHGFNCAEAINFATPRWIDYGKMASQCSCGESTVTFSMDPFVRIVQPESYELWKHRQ
BLM inh: inhibitors of human Bloom syndrome helicase BLM; P54132; 350,000 compounds, 0.2% hits; Potency, µM (top dose mostly 56.1 µM), for inactives: top-dose activity change, negative = inhibition, usual class: inhibitors; recombinant BLM DNA unwinding, fluorescence dequenching;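 further: plate controls were vehicle for no effect and no enzyme for full effect; nearly all actives have a fitted effect of over 35% in size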
RECQ1 inh: RECQ1 (human) helicase inhibition; P46063; RECQ1 DNA unwinding, red fluorescence kinetic read; Potency, µM (series often up to 57.3 µM), without a hit: at the highest dose activity, negative = inhibition, hits mostly inhibitors; 240,000 compounds, 0.54% hits;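 further: plate controls were vehicle for no effect and no enzyme for full effect; nearly all actives have a fitted effect of over 30% in size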
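50 nM RECQ1T1 preincubated 15 min with compound in Tris pH 8.0 buffer with MgCl2, DTT, Tween-20 and 2.5 ug/ml poly(dI-dC); started with 200 nM TAMRA/BHQ-2 forked duplex and 2 mM ATP. Unwinding read as fluorescence (525/598 nm), two reads 2 h apart.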
* hit, by the source's call; i = inactive; ? = inconclusive; . = no result shown; ! = a repeat was not active; [ ] = dose if it differs, or a comment. Unless noted, the call rests on the fitted dose curve; in most records, active means well fitted curve in the direction sought with a large enough effect; inconclusive means small, poorly fitted or top-dose-only effect, or another doubt; inactive means no such curve, though single readings can be large; an effect the other way counts as inactive or inconclusive. Unless noted, on the % scale 0 is the no-effect control and ±100 the full control effect; potency means the concentration at half of the fitted maximal effect.

SMILES	L3MBTL1 inh	TDP1 block	APEX1 inh	JMJD2E inh	BLM inh	RECQ1 inh
O=C1CC(c2ccco2)CC(O)=C1C=NCCO (centres undefined)	-17.8%	0.0%	23.4%	-10.8%	-0.3%	i
COc1cc(C(=O)OCC(=O)N(CC(C)C)C2CCS(=O)(=O)C2)cc(OC)c1C (centres undefined)	-8.8%	31.6µM*	-37.3%	.	.	.
COc1cc(C2Nc3ccc4ncccc4c3C3=C2C(=O)CC(C)(C)C3)cc(OC)c1O (centres undefined)	.	4.5%	-3.3%	7.94µM*	-1.1%	i
Cc1ccccc1NC(=O)/C(C#N)=C\c1cc(C)n(-c2ccc(C(=O)O)cc2)c1C	.	.	?	20µM*	-3.8%	-8.1%
O=S1(=O)N=C(Oc2cccc(C(F)(F)F)c2)c2ccccc21	.	1.7%	.	.	.	.
CCC(C)C(=O)Nc1ccc(OC)cc1[N+](=O)[O-] (centres undefined)	-1.0%	-2.3%	0.8%	4.2%	-3.7%	-4.7%
O=C(COC(=O)/C=C/c1ccco1)NC1CCCCC1	-9.5%	50.1µM*	?	.	.	.
Oc1ccc(/C=N/N=C/c2ccc(O)c(O)c2)cc1O	8.91µM*	.	?	.	?	.
C=C(C)C(=O)Nc1ccc2c(c1)OCCOCCOCCO2	3.55µM*	.	-1.3%	-8.4%	?	?
CC1(C)CC2CC(C)(CN2C(=O)COC(=O)c2ccc(O)cc2O)C1 (centres undefined)	-12.0%	7.94µM*	10.6µM*	.	.	.
O=C(O)c1cncc(Br)c1	4.1%	-2.7%	48.9%	8.0%	-2.3%	i
COC(=O)c1ccc([C@H]2Nc3ccc(S(=O)(=O)Nc4ccc(F)cc4)cc3[C@H]3C=CC[C@H]32)cc1	.	.	.	.	-20.6%	.
O=C1CC(c2ccco2)CC(O)=C1C=NCC1NCCc2ccccc21 (centres undefined)	2.2%	4.9%	8.4%	20µM*	-11.0%	-26.6%
C=CCN1c2ccccc2[C@]23C[C@@H](C(=O)OC)N(S(=O)(=O)c4cccs4)C2=NC(C(=O)OC)=C(C(=O)OC)[C@H]13	.	17.6%[12.3 µM]	-4.1%[12.4 µM]	9.1%[11.4 µM]	-1.7%[12.4 µM]	-7.8%[11.5 µM]
Cc1ccc(-c2ccc(CCC(=O)O)n2NC(=O)c2cccs2)cc1	39.8µM*	-2.2%	-9.9%	6.5%	-3.6%	5.1%
COc1cccc(/C=N/NC(=O)c2[nH]c(C)c(C(=O)N/N=C/c3cccc(OC)c3O)c2C)c1O	.	13.9%	-7.9%	25.1µM*	-6.5%	-7.2%
COC(=O)c1cc(C)nc2c1C(=O)C(=O)C=C2N1CCOCC1	.	-4.3%	-8.4%	.	8.91µM*	.
CCOP(=O)(OCC)/C(C#N)=C/c1c[nH]c2ccccc12	-5.7%	2.5%	-2.6%	4.9%	-3.1%	-14.8%
O=C(NCc1ccc(F)cc1)n1c(-c2ccccc2)c(P(=S)(c2ccccc2)c2ccccc2)c2ccccc21	.	-2.3%	.	.	.	.
O=c1cc(-c2ccc(O)c(O)c2)oc2cc(O[C@@H]3O[C@H](CO)[C@@H](O)[C@H](O)[C@H]3O)cc(O)c12	3.98µM*	-0.3%	?	.	-2.5%	-17.6%
CN(C)S(=O)(=O)c1cccc(NC(=S)N/N=C/c2cc(Br)ccc2O)c1	10µM*	.	0.7%	10µM*	3.9%	-15.6%
O=C(O)c1ccc(C2CCCCC2)cn1	17.8µM*	10.9%	15.0%	?	-10.8%	-2.2%
O=c1c2ccccc2c(C=NCc2ccccn2)c(O)n1-c1ccccc1	3.3%	5.3%	2.7%	?	-4.1%	-0.5%
CN(C)CCCN1C(=O)c2cccc3cccc(c23)C1=O	-4.2%	0.6%	-2.2%	.	93.7%	.
COc1cc(SSc2cc(OC)cc([N+](=O)[O-])c2N)c(N)c([N+](=O)[O-])c1	.	.	-0.6%	2.51µM*	0.4%	-4.6%
SMILES	L3MBTL1 inh	TDP1 block	APEX1 inh	JMJD2E inh	BLM inh	RECQ1 inh
O=C(CSc1nnc(-c2cccc(S(=O)(=O)N3CCCC3)c2)n1-c1ccccc1)Nc1ccccc1	.	.	16.7%	.	.	.
CC(Cc1ccc(O)c(O)c1)(NN)C(=O)O (centres undefined)	.	1.8%	23.1%	2.24µM*	7.0%	i
COc1ccc(N2CC(NC(=O)C(c3ccccc3)c3ccccc3)CC2=O)cc1OC (centres undefined)	.	-2.6%	.	.	-1.8%	.
C/C(=N\NC(=O)CSCc1ccccc1Cl)c1cc(O)ccc1O	-28.6%	10.3%	-6.6%	4.47µM*	-20.6%	22.2%
COc1cccc(Cn2ncc3c4sc(B(O)O)cc4n(C)c3c2=O)c1	1.7%	.	9.47µM*	.	.	.
COCCCc1cc(F)c(S(=O)(=O)N2CCN(S(=O)(=O)c3ccc4c(c3)OCCO4)CC2)cc1F	.	0.6%	.	.	.	.
C=CCC(O)c1ccccc1 (centres undefined)	.	8.7%	-3.7%	16.2%	-1.0%	-3.0%
COc1cc(/C=N/NC(=O)c2ccc(CN3C(=O)c4cccc5cccc3c45)cc2)cc(OC)c1O	.	0.0%	-3.1%	22.4µM*	-3.7%	i
CC1=NN(c2ccccc2)C(=O)/C1=C/C=C/c1ccccc1	?	13.3%	-1.3%	-2.9%	-11.4%	-7.1%
Oc1ccc(/C=N/N(c2ccccc2)c2ccccc2)cc1O	.	2.2%	0.2%	.	-13.6%	.
CCN(Cc1ccccc1)S(=O)(=O)c1ccc(C(=O)Nc2nnc(C3CC3)o2)cc1	-14.3%	9.8%	10.2%	14.1µM*	-11.4%	-11.9%
COCCOC(=O)c1[nH]c2c(c1C)C(=O)CC(c1ccc(F)cc1)C2 (centres undefined)	-0.1%	4.9%	-7.1%	-4.8%	0.0%	-8.8%
COc1ccc(CCNCC(=O)Nc2ccc(C)c(S(=O)(=O)N(C)C)c2)cc1	1.1%	-14.3%	10.1%	28.2µM*	-1.5%	i
O=c1c(OC2OC(CO)C(O)C(O)C2O)c(-c2ccc(O)c(O)c2)oc2cc(O)cc(O)c12 (centres undefined)	?	-2.7%	?	8.91µM*	-1.8%	-16.3%
O=C(CCC(=O)Nc1ccc(F)cc1)N/N=C/c1ccc(O)cc1O	.	7.9%	4.3%	25.1µM*	-12.4%	-3.1%
COc1cccc(O)c1O	.	-6.3%	2.51µM*	7.94µM*	-0.5%	-29.6%
Cc1[nH]c(=O)[nH]c1C(=O)CCCCC(=O)OCC(=O)Nc1ccccn1	0.708µM*	8.0%	-0.2%	2.0%	1.5%	0.4%
O=C(CSc1n[nH]c(=O)[nH]c1=O)N/N=C/c1ccccc1O	2.0%	2.2%	6.8%	14.1µM*	2.2%	-2.6%
O=C1Nc2ccccc2/C1=N\N=C\c1ccc(O)c(O)c1	?	2.6%	?	7.94µM*	?	-17.1%
Cc1ccc(-c2noc(C3CCCN(S(=O)(=O)c4ccc5ccccc5c4)C3)n2)o1 (centres undefined)	.	5.1%	-1.8%	1.0%	-10.0%	-1.5%
CCOc1cccc(/C=N/NC(=O)c2cc(-c3cccn3C)n[nH]2)c1O	-15.2%	11.1%	-5.2%	31.6µM*	-14.1%	-2.7%
COc1ccc(C2/C=C\CN(CC(C)C)C(Cc3ccccc3)C(=O)N2Cc2ccc(F)cc2)cc1 (centres undefined)	.	4.4%	-3.2%	.	-7.8%	i
COC(=O)N1C2CC3(C)CC(=O)CC1(C)C3c1ccccc12 (centres undefined)	.	15.5%[12.3 µM]	-3.8%[12.4 µM]	3.5%[11.4 µM]	1.9%[12.4 µM]	i[11.5 µM]
